Results from PubChem BioAssay (NCI).
“And” between values parts separate entries of the source, which are not always exact repeats. Identical values can stand only once. The panel holds about 79,000 compounds, 15% with a hit somewhere; the sample as a whole holds those more often. Some structures have more than one record in an assay (separate samples or runs), and their calls can disagree. The source made the active and inactive calls. No stated cut-off is given here; in the data, active means growth inhibition above about 70%; inactive means the rest.

Columns and labels:
[1] = NCI Yeast Anticancer Drug Screen. Data for the rad52 strain (AID 147);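 further: 0% = growth of vehicle-treated control cultures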; details: S. cerevisiae rad52 mutant growth inhibition, stronger effect = higher value
Outline: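 Read-out: growth inhibition versus vehicle-treated controls. Cells were a DNA repair-deficient yeast strain treated with compounds.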

[2] = NCI Yeast Anticancer Drug Screen. Data for the wt1 strain (AID 149);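 further: 0% = growth of vehicle-treated wt1 cultures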; details: S. cerevisiae wt1 strain (SPY 50644) growth inhibition, stronger effect = higher value
Outline: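 Using yeast strain wt1, compound-induced growth inhibition was determined against vehicle-treated cultures.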

[3] = NCI Yeast Anticancer Drug Screen. Data for the rad50EPP+ strain (AID 151);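 further: 0% = growth of vehicle-treated control cultures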; details: S. cerevisiae rad50 mutant strain, stronger effect = higher value
Outline: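 Growth inhibition read against vehicle controls in rad50EPP+ yeast, a strain altered in DNA damage repair, after compound exposure.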

[4] = NCI Yeast Anticancer Drug Screen. Data for the rad50 strain (AID 155);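 further: 0% = growth of vehicle-only cultures of the same strain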; details: S. cerevisiae rad50 strain growth inhibition, stronger effect = higher value
Outline: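 Relative growth inhibition (compound vs vehicle) was measured in yeast with a defined repair-gene alteration.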

[5] = NCI Yeast Anticancer Drug Screen. Data for the mec2-1 strain (AID 157); details: S. cerevisiae mec2-1 strain, stronger effect = higher value
Outline: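 Yeast mec2-1 mutant treated with compound. Readout: growth inhibition vs vehicle controls.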

[6] = NCI Yeast Anticancer Drug Screen. Data for the rad14 strain (AID 159);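 further: 0% = growth of vehicle-treated control cultures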; details: S. cerevisiae rad14 strain growth inhibition, stronger effect = higher value
Outline: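 Screen for anticancer potential: a yeast strain altered in DNA damage repair is grown with compound, and reduced growth is quantified against vehicle controls.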

[7] = NCI Yeast Anticancer Drug Screen. Data for the sgs1 mgt1 strain (AID 161);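 further: 0% = growth of cultures given vehicle only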; details: S. cerevisiae sgs1 mgt1 strain, stronger effect = higher value
Outline: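 Inhibition of yeast growth, normalised to vehicle-treated controls, is reported for a strain bearing genetic alterations in DNA damage repair.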

[8] = NCI Yeast Anticancer Drug Screen. Data for the CLN2oe strain (AID 163);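 further: 0% = growth of vehicle-only control cultures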; details: S. cerevisiae CLN2oe strain, stronger effect = higher value
Outline: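 Read-out: yeast growth inhibition, expressed relative to vehicle-only controls. The strain bears an engineered cell-cycle alteration.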

[9] = NCI Yeast Anticancer Drug Screen. Data for the cln2 rad14 strain (AID 165);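 further: 0% = growth equal to vehicle treated cultures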; details: S. cerevisiae cln2 rad14 strain, stronger effect = higher value
Outline: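 cln2 rad14 yeast strain; compound exposure; growth inhibition read vs vehicle controls.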

[10] = NCI Yeast Anticancer Drug Screen. Data for the bub3 strain (AID 167); details: S. cerevisiae bub3 mutant strain, stronger effect = higher value
Outline: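 Screening used yeast with an engineered genetic alteration affecting cell cycle control. Compound-exposed cultures were compared with vehicle cultures, and reduced growth was taken as inhibition.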

[11] = NCI Yeast Anticancer Drug Screen. Data for the wt2 strain (AID 169);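 further: 0% = growth of vehicle-treated yeast cultures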; details: S. cerevisiae wt2 strain growth inhibition, stronger effect = higher value
Outline: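 Read-out: growth inhibition versus vehicle-treated control cultures after compound exposure of the yeast strain.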

[12] = NCI Yeast Anticancer Drug Screen. Data for the sgs1 strain (AID 173);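 further: 0% = growth of vehicle-only control cultures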; details: S. cerevisiae sgs1 mutant, stronger effect = higher value
Outline: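 Read-out: yeast growth inhibition relative to vehicle controls, following compound exposure of a strain with a defined DNA repair/cell cycle alteration.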

[13] = NCI Yeast Anticancer Drug Screen. Data for the mlh1 rad18 strain (AID 175); details: S. cerevisiae mlh1 rad18 strain growth inhibition, stronger effect = higher value
Outline: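 Yeast w/ defined DNA-repair lesions; compound exposure; growth vs vehicle controls → % inhibition.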

[14] = NCI Yeast Anticancer Drug Screen. Data for the rad18 strain (AID 177); details: S. cerevisiae rad18 mutant growth inhibition, stronger effect = higher value
Outline: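 Readout: growth inhibition vs vehicle controls. Cells: genetically altered yeast strain, DNA repair defect.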

[15] = at 5.0 µM (retest, dose inferred, filed as 0.5)
[16] = at 50.0 µM (retest, dose inferred, filed as 5.0)

Measured: growth inhibition

CCCCCCCCCCCCCCCCP(=O)(O)OP(=O)(O)OCC1OC(n2ccc(N)nc2=O)C(O)C1O (stereo not drawn)
73.3% (active) and 8.3% (inactive): [4]; at 50.0 µM
76% (active) and -16.8% (inactive): [10]; at 50.0 µM
80.7% (active) and -3.1% (inactive): [5]; at 50.0 µM
inactive: [1]; at 1.2 µM 3% | [1]; at 3.7 µM 3% | [1]; at 11.0 µM 4% | [1]; at 33.0 µM 3% | [1]; at 100.0 µM 5% | [2]; at 1.2 µM 3% | [2]; at 3.7 µM 4% | [2]; at 11.0 µM 6% | [2]; at 33.0 µM 3% | [2]; at 100.0 µM 3% | [3]; at 1.2 µM 0% | [3]; at 3.7 µM -5% | [3]; at 11.0 µM -6% | [3]; at 33.0 µM -2% | [3]; at 100.0 µM 18% | [4]; at 1.2 µM 2% | [4]; at 3.7 µM 1% | [4]; [15] -13% | [4]; at 11.0 µM 2% | [4]; at 33.0 µM 0% | [4]; [16] 10% | [4]; at 100.0 µM 3% | [5]; at 1.2 µM -3% | [5]; at 3.7 µM -3% | [5]; [15] -9% | [5]; at 11.0 µM -4% | [5]; at 33.0 µM -5% | [5]; [16] -13% | [5]; at 100.0 µM -3% | [6]; at 1.2 µM -2% | [6]; at 3.7 µM -1% | [6]; at 11.0 µM -1% | [6]; at 33.0 µM -1% | [6]; at 100.0 µM 1% | [7]; [15] -2% | [7]; [16] 46% | [8]; at 1.2 µM -3% | [8]; at 3.7 µM -7% | [8]; at 11.0 µM -6% | [8]; at 33.0 µM -17% | [8]; at 100.0 µM -17% | [9]; [15] 0% | [9]; [16] 6% | [9]; at 50.0 µM 59.9% and -13.4% | [10]; at 1.2 µM -1% | [10]; at 3.7 µM -2% | [10]; [15] 14% | [10]; at 11.0 µM -4% | [10]; at 33.0 µM -10% | [10]; [16] -19% | [10]; at 100.0 µM -19% | [11]; at 1.2 µM 1% | [11]; at 3.7 µM 0% | [11]; at 11.0 µM 1% | [11]; at 33.0 µM 1% | [11]; at 100.0 µM 1% | [12]; at 1.2 µM 0% | [12]; at 3.7 µM 0% | [12]; at 11.0 µM -3% | [12]; at 33.0 µM 1% | [12]; at 100.0 µM 21% | [13]; [15] -19% | [13]; [16] 26% | [14]; at 1.2 µM -1% | [14]; at 3.7 µM -2% | [14]; at 11.0 µM 3% | [14]; at 33.0 µM 0% | [14]; at 100.0 µM 11%
74% (active) and -35.4% (inactive): [13]; at 50.0 µM
88.3% (active) and 3.75% (inactive): [7]; at 50.0 µM
